Activity data for 49 molecules are collected here from PubChem BioAssay.

The target in test [1] is Tumor necrosis factor receptor superfamily member 10B (Homo sapiens) (UniProt O14763). The experiment in a line: viability loss of caspase-8 NB7 cells with TRAIL – with/without TRAIL, luminescence panel, confirmation (AID 651596). The note with it: NB7 neuroblastoma + caspase-8, TRAIL sensitization, NB7 Caspase-8, with TRAIL, mean of runs, at 10 µM, stronger effect = higher value.
Assay in test [2]: as above
The note with it: NB7 neuroblastoma + caspase-8, without TRAIL, NB7 Caspase-8, without TRAIL, mean of runs, at 10 µM.

Tumor necrosis factor receptor superfamily member 10B (Homo sapiens), sequence (O14763 whole entry, looked up): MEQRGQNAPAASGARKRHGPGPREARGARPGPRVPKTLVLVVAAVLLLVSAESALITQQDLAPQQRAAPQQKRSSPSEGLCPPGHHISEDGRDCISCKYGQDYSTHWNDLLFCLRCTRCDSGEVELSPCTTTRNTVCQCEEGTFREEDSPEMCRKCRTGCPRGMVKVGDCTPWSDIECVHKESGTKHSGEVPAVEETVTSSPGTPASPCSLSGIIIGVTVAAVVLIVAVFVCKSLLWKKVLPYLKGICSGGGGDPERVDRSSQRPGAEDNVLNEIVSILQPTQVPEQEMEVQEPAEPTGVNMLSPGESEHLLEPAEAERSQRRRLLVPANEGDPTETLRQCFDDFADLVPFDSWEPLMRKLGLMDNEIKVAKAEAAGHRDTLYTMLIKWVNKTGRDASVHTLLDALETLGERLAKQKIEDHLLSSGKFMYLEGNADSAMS

For `Cc1cccc(N2CCN(S(=O)(=O)c3ccc4c(c3)NC(=O)C(C)S4)CC2)c1C` (stereo not drawn), the activity is -0.6% in test [1] and -25.6% in test [2].
For `CC1Oc2ccccc2C=C1/C=N/NC(=O)c1ccccc1O` (stereo not drawn) the same measures were 46.1% and 44.9%.
The like results for `COc1ccc(C(=O)O/N=C(\N)Cc2ccc(Cl)cc2)cc1OC` were, in that order, 99.3% and 95.8%.
The like results for `NC1=NC[C@H](CC2CCCCC2)N1CCc1cc(C(F)(F)F)cc(C(F)(F)F)c1` were, in that order, 40.9% and 80%.
Regarding `CCN1CCN(Cc2ccc(NC(=O)c3cc(NC(=O)c4cncc(-c5ccc(C#N)cc5)c4)cc(OC)c3)cc2C(F)(F)F)CC1`, the activity in test [1] was 58%; in test [2], 98.7%.
The like results for `C(=N\NC1=Nc2cccc3cccc1c23)/c1ccccc1` were, in that order, 34.3% and 14.2%.
For the molecule `Cn1c(NC(=O)c2ccc(F)cc2)nc2ccccc21`, the activity was 45.1% in test [1] and 57.1% in test [2].
For `Clc1ccccc1Nc1nnc(-c2ccncc2)s1` the same measures were 61.3% and 63.3%.
For `CCC[C@H](CN[C@@H](CNC)[C@H](C)CC)NCCc1cc(C(F)(F)F)cc(C(F)(F)F)c1` the same measures were 65.7% and 96.1%.
`NC(Cc1ccc(C(F)(F)F)cc1)c1csc(NC(=O)Nc2ccccc2Cc2ccccc2)n1` (stereo not drawn): the activity in test [1] amounted to 75%; in test [2], 96.2%.
The like results for `C(=C\c1nc2ccccc2[nH]1)/c1ccccc1` were, in that order, 93.8% and 93.6%.
`Cn1c(=S)[nH]c2sc3c(c2c1=O)CCC(C(C)(C)C)C3` (stereo not drawn): the activity in test [1] worked out at 86.4%; in test [2], 78%.
As to `Cc1ccc(OCC(=O)NC(=S)Nc2ccccn2)c(Br)c1`, the activity worked out at 86.3% in test [1] and 81.9% in test [2].
The like results for `C/C(Cn1nnc([N+](=O)[O-])n1)=N\NC(=O)c1ccccc1O` were, in that order, 43.8% and 51%.
`COc1ccccc1/C=C/C1(C(=O)NC2CCCC2)CC(=O)N1c1ccc(F)cc1` (stereo not drawn): the activity in test [1] is 98%; in test [2] it was 98.1%.
The like results for `CCc1nc(N2CCN(C(=O)CCl)CC2)c2c3c(sc2n1)CC(C)CC3` (stereo not drawn) were, in that order, 99.3% and 91.5%.
The like results for `Cc1ccc2oc(/N=C(\N)NC(=O)C3CC3)nc2c1` were, in that order, 56.4% and 71%.
The like results for `Cc1cc(N2CCOCC2)n2ncc(-c3ccccc3)c2n1` were, in that order, 66.8% and 52.8%.
Consider `Cc1ccc(-c2nnc(Nc3ccccc3)o2)cc1`, for which the activity in test [1] stood at 59.7%; in test [2], 54.5%.
`O=C(Nc1ccc(-c2cn3ccsc3n2)cc1)C1CC1`: the activity in test [1] amounted to 75.1%; in test [2], 70.2%.
On to `COc1cccc(/C=C2/Sc3ccc(C(=O)NCCN4CCCCCC4)cc3NC2=O)c1`, for which the activity in test [1] was found to be 36%; in test [2], 73.3%.
The like results for `COc1ccc2cc(-c3ccccc3)ncc2c1` were, in that order, 63.8% and 63.7%.
Take `CCc1nnc(NC(=O)c2nc(S(=O)(=O)Cc3ccccc3)ncc2Cl)s1`: the activity in test [1] worked out at 95.4%; in test [2] it was 74.3%.
For `C/C(=N/NC(=O)c1ccccn1)c1ccco1` the same measures were 35.1% and 41.5%.
The like results for `CS(=O)(=O)c1ccc2nc(NC(=O)c3ccco3)sc2c1` were, in that order, 61% and 57.8%.
The like results for `Nc1ccc(C(=O)Nc2nc3ccccc3s2)cc1` were, in that order, 44.8% and 41%.
As to `COc1cc2nc(CN(C)Cc3ccc(C(C)(C)C)cc3)[nH]c(=O)c2cc1OC`, the activity in test [1] was found to be 70.5%; in test [2] it was 68%.
For `O=C(Nc1cc2ccccc2oc1=O)c1ccccc1` the same measures were 54.1% and 52%.
The like results for `C=CCOc1ccc(/C=C/C(C)=N\O)cc1` were, in that order, 57.2% and 71.7%.
The like results for `Cc1cnc(NC(=O)COc2ccccc2Cl)s1` were, in that order, 83% and 82.7%.
`COc1ccc(OCC(=O)N/N=C(\C)c2cc3ccccc3o2)cc1`: the activity in test [1] was 62.8%; in test [2] it was 70.2%.
For `NC(Cc1ccccc1)c1csc(NC(=O)Nc2ccccc2Oc2ccccc2)n1` (stereo not drawn) the same measures were 61.5% and 78.7%.
For `Cc1ccc2nc(-c3ccc(NC(=O)C4CCCO4)cc3)[nH]c2c1` (stereo not drawn) the same measures were 72.2% and 71.9%.
The like results for `CC[C@]12c3[nH]c4ccc(Cl)cc4c3CCN1C(=O)[C@@H](CC(=O)NCc1cccc(C(F)(F)F)c1)C[C@@H]2C(=O)N1CCN(C(=O)c2ccco2)CC1` were, in that order, 71% and 68.7%.
As to `COc1ccc(-c2cc3ccccc3cn2)cc1`, the activity in test [1] was 57.4%; in test [2], 54.3%.
Consider `Cc1ccc(/C=N/NC(=O)c2nn(C)cc2Cl)cc1`, for which the activity in test [1] worked out at 62.2%; in test [2], 36%.
Take `CC1CCc2nc(NC(=O)c3ccco3)sc2C1` (stereo not drawn): the activity in test [1] was found to be 90.5%; in test [2], 89%.
The like results for `COc1ccccc1-c1cc(C(=O)NC2CCN(C)CC2)c2ccc(Cl)c(C)c2n1` were, in that order, 89.2% and 86%.
The like results for `Cc1ccc2c(c1)sc(=NC(=O)c1cccs1)n2C` were, in that order, 91.1% and 90.7%.
Regarding `Cc1ccc(S(=O)(=O)N2CCCCC2)cc1NC(=O)Cn1ncc(Cl)c(Cl)c1=O`, the figures for the activity in test [1] and in test [2] were 98.7% and 99.3%, respectively.
For `CCOc1ccc(NC(=O)Nc2cccnc2)cc1` the same measures were 55.2% and 40.9%.
For `Cc1ccc(-c2nc(N/N=C/c3cccnc3)c3ccccc3n2)cc1`, the activity in test [1] was 94.3%; in test [2] it was 88.2%.
Take `Cc1ccnc(NC(=O)CCC2CCCCC2)c1`: the activity worked out at 60.2% in test [1] and 46.5% in test [2].
The like results for `COc1ccc2nc(-c3ccccc3)[nH]c2c1` were, in that order, 57.3% and 65.5%.
Consider `O=C(/C=C/Nc1ccccc1)c1ccccc1`, for which the values for the activity in test [1] and in test [2] were 63.1% and 44.8%, respectively.
For `COc1cc2nc(N3CCNCC3)nc(N)c2cc1OC` the same measures were 27.5% and 0.125%.
For `CCC(=O)Nc1cc2nn(-c3ccc(OC)cc3)nc2cc1C` the same measures were 62.5% and 61.8%.
For `Cc1ccc(CSc2nc3ccncc3[nH]2)cc1` the same measures were 98.5% and 99.2%.
As to `O=C(Nc1nnc(-c2ccccc2)o1)NC1CCCCC1`, the activity in test [1] is 34.9%; in test [2] it was 55.4%.
